The results in this text go back to PubChem BioAssay (NCATS).

SMILES strings stand for the structures. Records with an inconclusive call do not appear. A number with no mark means an inactive call. Calls of active or inactive are those of the source. Calls follow the shape of the dose curve; as a rule, active = well fitted activation curve with a large enough effect; inconclusive = small, poorly fitted or top-dose-only effect; inactive = no such curve, though single readings can be large or run the other way.
% is scaled to controls: 0 for no effect and ±100 for the full control effect; potency is read from the fitted curve at half-maximal effect.

The target in the test is Rap guanine nucleotide exchange factor 4 (Homo sapiens) (UniProt Q8WZA2). Nature of the test: Confirmatory qHTS for agonist of cAMP-regulated guanine nucleotide exchange factor 4 (EPAC2) (AID 1645884). Also: nearly all actives have a fitted effect of over 65% in size. The note with it: EPAC2 GEF activity, Rap1B-BODIPY-GDP fluorescence; series mostly up to 154 µM.
Sequence of Rap guanine nucleotide exchange factor 4 (Homo sapiens) (Q8WZA2 whole entry, looked up): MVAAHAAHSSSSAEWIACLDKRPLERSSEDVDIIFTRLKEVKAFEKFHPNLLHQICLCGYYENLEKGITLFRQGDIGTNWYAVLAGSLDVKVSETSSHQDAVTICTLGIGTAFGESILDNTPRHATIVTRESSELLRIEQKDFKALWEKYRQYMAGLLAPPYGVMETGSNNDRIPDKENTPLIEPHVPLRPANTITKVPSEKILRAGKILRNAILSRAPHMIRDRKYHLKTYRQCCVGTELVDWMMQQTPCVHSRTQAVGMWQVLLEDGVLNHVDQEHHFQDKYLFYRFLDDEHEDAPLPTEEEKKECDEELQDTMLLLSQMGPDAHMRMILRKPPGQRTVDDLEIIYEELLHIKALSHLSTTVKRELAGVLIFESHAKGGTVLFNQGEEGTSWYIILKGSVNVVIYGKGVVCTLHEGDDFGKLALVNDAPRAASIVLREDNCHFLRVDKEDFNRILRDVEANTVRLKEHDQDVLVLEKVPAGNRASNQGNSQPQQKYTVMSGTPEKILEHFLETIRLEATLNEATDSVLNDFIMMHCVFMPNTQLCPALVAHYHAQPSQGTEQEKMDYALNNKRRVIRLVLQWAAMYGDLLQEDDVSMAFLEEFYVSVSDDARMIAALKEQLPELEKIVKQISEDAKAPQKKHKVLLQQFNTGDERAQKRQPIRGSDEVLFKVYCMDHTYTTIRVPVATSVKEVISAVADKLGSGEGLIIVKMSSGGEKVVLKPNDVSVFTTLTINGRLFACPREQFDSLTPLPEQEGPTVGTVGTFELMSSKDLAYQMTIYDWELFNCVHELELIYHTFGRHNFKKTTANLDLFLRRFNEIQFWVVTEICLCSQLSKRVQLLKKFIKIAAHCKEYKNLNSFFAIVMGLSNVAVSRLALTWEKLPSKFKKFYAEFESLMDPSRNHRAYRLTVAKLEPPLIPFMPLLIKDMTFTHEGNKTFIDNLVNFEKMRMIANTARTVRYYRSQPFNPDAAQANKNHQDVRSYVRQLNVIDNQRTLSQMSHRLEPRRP
For `CC(NC(=O)/C(C#N)=C/c1ccc(N2CCOCC2)cc1)c1ccccc1` (stereo not given), the Potency was 112 µM (active).

Take `CC(/C=C/c1ccc(N(C)C)cc1)=N\N=C1\NC(=O)CC(C(=O)Nc2ccccc2)S1` (stereo not given): the activation is 10% [at 17.1 µM, percent relative to cAMP agonist control].

With `CCN1CCN(Cc2c(O)ccc3c2O/C(=C\C=C\c2ccccc2OC)C3=O)CC1`, the activation is 5.66% [at 17.1 µM, percent relative to cAMP agonist control].

As for `COc1ccc(-c2ncccc2OC(=O)C23CC4CC(CC(C4)C2)C3)cc1OC`, the activation is 1.83% [at 17.1 µM, percent relative to cAMP agonist control].

In the case of `Cc1ccc2cccc(OC(=O)c3c(F)cccc3Cl)c2n1`, the Potency entry was “inactive”.

Take `O=C(CSc1nc2ccccc2o1)NCc1ccc2c(c1)OCO2`: the Potency result is “inactive”.

In the case of `CN(C)c1ccc(/C=C(\C#N)C(=O)c2ccccc2)cc1`, the activation was 17.4% [at 17.1 µM, percent relative to cAMP agonist control].

Consider `Cc1cccc(NCc2cccc3ccccc23)n1`, for which the activation is 4.47% [at 17.1 µM, percent relative to cAMP agonist control].

As to `COc1ccccc1C(=O)NNC(=O)CCCN1C(=O)/C(=C/c2cccs2)SC1=S`, the activation was 1.7% [at 17.1 µM, percent relative to cAMP agonist control].

Regarding `O=c1[nH]c2ccccc2nc1/C=C(\O)c1cccs1`, the activation is 1.73% [at 17.1 µM, percent relative to cAMP agonist control].
